The results in this text go back to PubChem BioAssay AID2685 (National Center for Advancing Translational Sciences (NCATS), 2010).

The whole screen tested about 320,000 compounds, of which about 2,100 (0.66%) were called active. Another 53% or so got no clear call; they are omitted. The call rests on the fitted dose curve; in most records, active means well fitted inhibition curve with a large enough effect in the signal ratio, with a control signal flat (not every such curve was filed as active); inconclusive means small, poorly fitted or top-dose-only effect, or effect the other way, or a change in a side signal; inactive means flat fitted curve, though single readings scatter; the % refers to the signal ratio. Shown is part of a subset that was picked to be rich in actives.
Potency means the concentration at half of the fitted maximal effect.

This test in a line: qHTS Assay for Lipid Storage Modulators in Drosophila S3 Cells.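 On cell number change: cells counted by Cell Tracker Red CMTPX staining in the red channel.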 On lipid storage change, negative = inhibition: on the % scale 0 is the no-effect control and ±100 the full control effect. To be noted: BODIPY lipid droplet fluorescence, 18-24 h, cells fed with added oleic acid; cell number change: measured here: cell count max response; series mostly up to 46.1 µM; lipid storage change, negative = inhibition: at the top concentration. The procedure, abridged: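 Laser-scanning cytometry quantifies lipid droplet accumulation (500–530 nm total intensity; droplet/cell object ratio) in oleic acid-fed (400 uM added) Drosophila S3 cells treated with a concentration series. 20 uM Triacsin C defined 100% inhibition.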
Background: qHTS replaces the single test concentration by a dilution series.
For `Cc1ccc(-c2nc3ccccc3[nH]2)cn1`, the “lipid storage change, negative = inhibition” value was -2.7% (inactive) and the cell number change came to 10.6%.

For the compound `O=C(O)C1CC=CCC1C(=O)NCCc1ccccc1` (stereo not drawn), the Potency was 23.1 µM (active) and the cell number change came to 3.33%.

Take `O=C(Cn1nnc(-c2ccc(OCc3ccccc3F)cc2)n1)N1CCOCC1`: the “lipid storage change, negative = inhibition” value is -1.79% (inactive) and the cell number change was -16.4%.

Turning to `O=C(COC(=O)c1ccccc1Nc1ccccc1)NCc1ccccc1Cl`, the “lipid storage change, negative = inhibition” value is -6.32% (inactive) and the cell number change was -4.27%.

On to `CC(C)(CNS(=O)(=O)c1ccc(F)cc1)CNS(=O)(=O)c1ccc(F)cc1`, for which the compound was classed as inactive and the cell number change is 6.92%.

`Cc1cc(=O)n2nc(N3CCC(C(=O)N4CCN(C)CC4)CC3)sc2n1`: the Potency was 6.51 µM (active) and the cell number change was found to be 5.43%.

Turning to `COc1ccccc1Cn1c(C(C)C)nc2ccccc21`, the “lipid storage change, negative = inhibition” value was 0.143% (inactive) and the cell number change was 8.07%.

In the case of `COc1ccccc1CNC(=O)C(=O)NCCC1CCCCN1S(=O)(=O)c1ccc(C)cc1` (stereo not drawn), the “lipid storage change, negative = inhibition” value was 26.8% (inactive) and the cell number change was 18.8%.

On to `Nc1[nH]nc2nc(N3CCOCC3)nc(-c3ccccc3)c12`, for which the “lipid storage change, negative = inhibition” value was 0.177% (inactive) and the cell number change came out at -23.8%.

Regarding `O=C(/C=C/c1cccs1)Nc1nc(-c2ccccc2)cs1`, the result was inactive.

For `O=C(/C=C/c1ccccc1)NC(NC(=S)Nc1cc(Cl)ccc1Cl)C(Cl)(Cl)Cl` (stereo not drawn), the Potency is 16.4 µM (active) and the cell number change is -23.7%.

On to `CC(=O)NC(CC(=O)OC(C)C(=O)Nc1ncc(Cl)cc1Cl)c1ccccc1` (stereo not drawn), for which the call was inactive.

As for `O=C(O)c1ccc(NS(=O)(=O)c2cc(Cl)ccc2Cl)cc1`, the “lipid storage change, negative = inhibition” value was -4.19% (inactive) and the cell number change came out at 3.91%.

As for `O=C(Nc1ccncc1)C1CCN(S(=O)(=O)c2ccc(Cl)c(C(F)(F)F)c2)CC1`, the Potency was 10.3 µM (active) and the cell number change turned out to be 2.68%.

For the compound `O=C(Nc1ccc(NC(=O)c2cccs2)cn1)c1ccccc1`, the “lipid storage change, negative = inhibition” value was -16.2% (inactive) and the cell number change was 8.82%.

In the case of `c1ccc(CCCN2CCOCC2)cc1`, the “lipid storage change, negative = inhibition” value was 15.4% (inactive) and the cell number change was 11.8%.

Turning to `O=C(Cc1c(Sc2ccccc2)c2ccccc2n1Cc1ccccc1)NCCO`, the Potency was 13 µM (active).

In the case of `CCCN(CCC)C(=O)Cn1c(=O)n(CCCC(=O)NCc2ccco2)c(=O)c2sccc21`, the “lipid storage change, negative = inhibition” value was -0.536% (inactive) and the cell number change was 2.76%.

Take `COc1ccc(C(=O)OC(C(=O)c2ccccc2)c2ccccc2)cc1` (stereo not drawn): the “lipid storage change, negative = inhibition” value was -14.1% (inactive) and the cell number change was -12.3%.

`Cc1ccc(C(=O)Nc2cccc(C(F)(F)F)c2)cc1NC(=O)c1nccnc1N`: the “lipid storage change, negative = inhibition” value is -14.7% (inactive) and the cell number change is -18.4%.

In the case of `Cc1ccc(S(=O)(=O)c2cc3c(=O)n4ccccc4nc3n(C3CCCC3)c2=N)cc1`, the compound was called inactive and the cell number change is -1.32%.

For the compound `COc1ccc(-c2ccc3ccccc3n2)cc1`, the “lipid storage change, negative = inhibition” value was -22% (inactive) and the cell number change was -4.92%.

Turning to `COc1cccc(N2CCN(c3nc(C)cc(=O)[nH]3)CC2)c1`, the “lipid storage change, negative = inhibition” value is -16.9% (inactive) and the cell number change is 15.9%.

Consider `Cc1nn(C)c(C)c1S(=O)(=O)N(CC(=O)NCCN1CCOCC1)c1ccc(C(C)C)cc1`, for which the “lipid storage change, negative = inhibition” value was 7.54% (inactive) and the cell number change amounted to 12.7%.

Take `CCc1ccc(NC(=S)N(CCN2CCOCC2)Cc2ccccc2F)cc1`: the “lipid storage change, negative = inhibition” value is 5.57% (inactive) and the cell number change is 13.9%.

`COC(=O)c1sccc1NC(=O)CC1C(=O)NCCN1C(=O)c1c(F)cccc1Cl` (stereo not drawn): the “lipid storage change, negative = inhibition” value was 4.81% (inactive) and the cell number change was 12.2%.

Turning to `Cc1ccc(S(=O)(=O)CC(=O)Nc2nc(-c3ccccc3)cs2)cc1`, the result was inactive.

Turning to `CN(Cc1ccccc1)C(=O)COc1ccccc1Cl`, the “lipid storage change, negative = inhibition” value was -17.2% (inactive) and the cell number change is 10.4%.

With `CCCCNC(=O)C1CCN(Cc2ccc(OCc3ccccc3)cc2)CC1`, the “lipid storage change, negative = inhibition” value was -3.1% (inactive) and the cell number change came out at -13%.

For `COc1ccc(C(=O)NN)cc1`, the “lipid storage change, negative = inhibition” value is 1.51% (inactive) and the cell number change is 15%.

Regarding `Cc1ccnc2c1ccc1c(C)ccnc12`, the call was inactive and the cell number change turned out to be -0.829%.

Take `C/C(=N\NC(=O)CCC(=O)Nc1ccc(C)c(C)c1)C1CC1`: the Potency is 6.51 µM (active) and the cell number change was determined as 18.1%.

In the case of `COc1ccc(-n2cc(CN(C)C(C)c3ccncn3)c(-c3cccc(F)c3)n2)cc1` (stereo not drawn), the “lipid storage change, negative = inhibition” value is 10.9% (inactive) and the cell number change came out at -0.848%.

`COc1ccc(CNC(=O)C2=CC(c3ccc(OC)c(OC)c3)=NS(=O)(=O)N2C)cc1`: the “lipid storage change, negative = inhibition” value was -14.8% (inactive) and the cell number change was -8.36%.

On to `COc1cc(C(C[N+](=O)[O-])c2c(C)[nH]c3ccccc23)ccc1O` (stereo not drawn), for which the “lipid storage change, negative = inhibition” value is 6.04% (inactive) and the cell number change stood at 20.5%.

Turning to `c1ccc(-c2cn3nc(-c4ccccc4)c(-c4ccccc4)nc3n2)cc1`, the “lipid storage change, negative = inhibition” value is -0.159% (inactive) and the cell number change was 19.6%.

`Cc1ccc(C)c(NC(=O)COc2coc(CN3CCc4ccccc4C3)cc2=O)c1`: the Potency was 6.51 µM (active) and the cell number change was -25.7%.

For the compound `COc1ccc(/C=C(\C#N)C(=O)NCc2ccccc2)cc1`, the “lipid storage change, negative = inhibition” value was 3.79% (inactive) and the cell number change came out at -4.49%.

For `Cc1cccc(N(NC(=O)C(C)(C)O)C(=O)c2ccccc2)c1`, the “lipid storage change, negative = inhibition” value was -3.6% (inactive) and the cell number change was 7.68%.

In the case of `COc1ccccc1N1CCN(C(=O)c2c(C)cc(=O)oc2C)CC1`, the compound was called inactive and the cell number change is -3.57%.

`O=S(=O)(Nc1cccnc1)c1ccc(Br)c2ccccc12`: the Potency is 7.31 µM (active) and the cell number change is -5.22%.

On to `N#CC1(NC(=O)COc2ccccc2[N+](=O)[O-])CCCCC1`, for which the compound was classed as inactive.

Turning to `CCOC(=O)c1sc(NC(=O)c2cccs2)nc1C`, the “lipid storage change, negative = inhibition” value is -6.52% (inactive) and the cell number change was 7.32%.

As for `CCCOC(=O)c1ccc(OCC(O)CN2CCN(C(=O)c3ccccc3)CC2)cc1` (stereo not drawn), the “lipid storage change, negative = inhibition” value was 13.2% (inactive) and the cell number change was found to be 0.922%.

Regarding `CC1(C)Cc2c(c(-c3ccccc3)nc3sc4c(=O)[nH]c(=S)[nH]c4c23)CO1`, the outcome was inactive.

Regarding `O=C(O)c1ccc(N/N=C/c2cn(Cc3ccc(F)cc3)c3ccccc23)cc1`, the “lipid storage change, negative = inhibition” value is 7.6% (inactive) and the cell number change came to 0.719%.

Consider `CCCCn1c(CN2CCN(c3ccccc3)CC2)nc2c1c(=O)n(C)c(=O)n2C`, for which the Potency was 20.6 µM (active) and the cell number change was determined as -29.7%.
